# Records with an inconclusive call do not appear. Active and inactive are the calls of the source. Rule for the calls, unless noted: active = hit-call score of the fitted dose curve at least 0.9, where 1 is the maximum; inactive = score below 0.9.
# Assays:
# [1] = biological target: Cytochrome P450 2C19 (Homo sapiens) (UniProt P33261); assay: NVS_ADME_hCYP2C19: NovaScreen (NVS) CYP450-related Enzyme Activity (ADME) Assay for human CYP2C19 (AID 2283113; active = hit-call score of the fitted dose curve at least 0.9, where 1 is the maximum;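 note: potency for inhibition seen as loss of fluorescent signal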)
# Summary of the method: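 Fluorescence intensity was measured 1 hour after chemicals were added to insect-cell-derived recombinant CYP2C19 with fluorogenic substrate. Decreased signal versus acetonitrile control was taken as reduced enzyme activity; initial testing used 10 uM in duplicate.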
# [2] = CEETOX_H295R_ANDR: CeeTox H295R High-throughput Steroidogenesis Assay for Androstenedione (ANDR) (AID 2283436); settings: actives raise or lower the signal
# Summary of the method: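 H295R human adrenal cells (passages ≤10) were exposed to test chemicals for 48 h; androstenedione in medium was MTBE-extracted and quantified by HPLC-MS/MS against a 7-point standard curve. Bidirectional fitting used DMSO as baseline.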
# [3] = CEETOX_H295R_TESTO: CeeTox H295R High-throughput Steroidogenesis Assay for Testosterone (TESTO) (AID 2283457); settings: actives raise or lower the signal;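 for AC50: cells exposed to chemicals for 48 h before medium collection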
# Summary of the method: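 H295R, passage ≤10, 48 h dosing; media extracted with MTBE → HPLC-MS/MS for testosterone; 7-pt standard curve sets LLOQ/ULOQ; bidirectional fit vs DMSO; MTT viability same wells.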
# [4] = tested on: rat Monoamine Oxidase, MAO-A, Central (MAOAC), gene 29253; assay: NVS_ENZ_rMAOAC: NovaScreen (NVS) Enzymatic Assay for rat Monoamine Oxidase, MAO-A, Central (MAOAC) (AID 2283243; active = hit-call score of the fitted dose curve at least 0.9, where 1 is the maximum;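 note: potency refers to inhibition seen as signal drop below DMSO baseline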)
# Summary of the method: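 Rat brain tissue extract served as the cell-free enzyme source; activity was measured by radiometric scintillation counting 1.5 hours after compound addition. Loss of signal relative to DMSO baseline indicated inhibition; primary screen at 25 uM in duplicate.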
# [5] = biological target: Estrogen receptor (Homo sapiens) + Estrogen receptor beta (Homo sapiens) (UniProt P03372+Q92731); assay: OT_ER_ERaERb_0480: Odyssey Thera (OT) 8-hour HEK293T Protein-Complementation Assay for Estrogen Receptor-alpha/-beta Heterodimer (AID 2283352; active = hit-call score of the fitted dose curve at least 0.9, where 1 is the maximum)
# Summary of the method: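 Compound added to HEK293T cells carrying split-reporter-tagged ER-alpha and ER-beta LBDs, incubated 8 hours, then imaged by laser scanning cytometer. Signal rise in nucleus, or nucleus and cytoplasm, over vehicle was fitted in the positive direction.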
# [6] = read-out: Monokine induced gamma interferon (MIG), CXCL9 (gene 4283); assay: BSK_KF3CT_MIG: BioMAP Diversity Plus: KF3CT Assay for Monokine induced gamma interferon (MIG) Biomarker Activity (AID 2284248); settings: primary human keratinocytes with fibroblasts
# Summary of the method: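 KF3CT system: keratinocyte/fibroblast co-culture, 24 h post-dose, MIG by ELISA; activity vs DMSO, positive fitting direction.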
# [7] = read-out: Interferon-inducible T-cell alpha chemoattractant (ITAC), CXCL11 (gene 6373); assay: BSK_hDFCGF_ITAC: BioMAP Diversity Plus: hDFCGF Assay for Interferon-inducible T-cell alpha chemoattractant (ITAC) Biomarker Activity (AID 2284251); settings: primary human foreskin fibroblasts
# Summary of the method: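 ELISA readout of I-TAC after 24 h chemical exposure; human dermal foreskin fibroblast primary cells. Positive-direction fitting vs DMSO baseline. Parallel SRB total-protein staining (0.1% SRB after 10% TCA fixation, 560 nm) flags cytotoxicity.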
# [8] = read-out: Plasminogen activator inhibitor-1 (PAI1), SERPINE1 (gene 5054); assay: BSK_KF3CT_PAI1: BioMAP Diversity Plus: KF3CT Assay for Plasminogen activator inhibitor-1 (PAI1) Biomarker Activity (AID 2284252); settings: primary human keratinocytes with fibroblasts
# Summary of the method: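 Human primary keratinocyte/foreskin fibroblast co-culture was dosed with compound and sampled at 24 h. PAI-1 was quantified by ELISA, with activity fitted in the positive direction relative to DMSO vehicle as baseline.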
# [9] = read-out: Intercellular Adhesion Molecule 1 (ICAM1), ICAM1 (gene 3383); assay: BSK_BE3C_ICAM1: BioMAP Diversity Plus: BE3C Assay for Intercellular Adhesion Molecule 1 (ICAM1) Biomarker Activity (AID 2284278); settings: primary human bronchial epithelial cells;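 note: cell-surface ICAM-1 protein level quantified by ELISA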
# Summary of the method: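 Primary human bronchial epithelial cells were exposed to compound for 24 h, after which cell-surface ICAM-1 was quantified by ELISA. Activity was fitted in the gain-of-signal direction against DMSO as negative control and baseline.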
# [10] = read-out: Interferon-inducible T-cell alpha chemoattractant (ITAC), CXCL11 (gene 6373); assay: BSK_BE3C_ITAC: BioMAP Diversity Plus: BE3C Assay for Interferon-inducible T-cell alpha chemoattractant (ITAC) Biomarker Activity (AID 2284279); settings: primary human bronchial epithelial cells
# Summary of the method: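 BE3C cells (human primary bronchial epithelium), 24 h compound exposure, I-TAC by ELISA, DMSO = negative control/baseline, positive fitting direction.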
# [11] = read-out: Interleukin-8 (IL8), CXCL8 (gene 3576); assay: BSK_BE3C_IL8: BioMAP Diversity Plus: BE3C Assay for Interleukin-8 (IL8) Biomarker Activity (AID 2284280); settings: primary human bronchial epithelial cells
# Summary of the method: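 ELISA read-out of IL-8 in human lung bronchial epithelial primary cell cultures, 24 h post-dosing; endpoint analysed as signal increase relative to DMSO baseline.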
# [12] = read-out: Epidermal growth factor receptor (EGFR), EGFR (gene 1956); assay: BSK_BE3C_EGFR: BioMAP Diversity Plus: BE3C Assay for Epidermal growth factor receptor (EGFR) Biomarker Activity (AID 2284281); settings: primary human bronchial epithelial cells
# Summary of the method: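 Primary human lung bronchial epithelial cells; compound, 24 h; EGFR measured by ELISA; positive-direction fit vs DMSO baseline.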
# [13] = read-out: Matrix Metallopeptidase 9 (MMP9), MMP9 (gene 4318); assay: BSK_BE3C_MMP9: BioMAP Diversity Plus: BE3C Assay for Matrix Metallopeptidase 9 (MMP9) Biomarker Activity (AID 2284283); settings: primary human bronchial epithelial cells
# Summary of the method: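 BE3C, human bronchial epithelial primary cells; 24 h post-dose; MMP-9 by ELISA; positive fit vs DMSO; SRB (0.1%, TCA-fixed, 560 nm) parallel cytotox.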
# [14] = read-out: Plasminogen activator inhibitor-1 (PAI1), SERPINE1 (gene 5054); assay: BSK_CASM3C_PAI1: BioMAP Diversity Plus: CASM3C Assay for Plasminogen activator inhibitor-1 (PAI1) Biomarker Activity (AID 2284284); settings: primary human coronary artery smooth muscle cells;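 note: PAI-1 protein level measured by ELISA 24 h after dosing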
# [15] = read-out: Monocyte Chemoattractant Protein-1 (MCP1), CCL2 (gene 6347); assay: BSK_hDFCGF_MCP1: BioMAP Diversity Plus: hDFCGF Assay for Monocyte Chemoattractant Protein-1 (MCP1) Biomarker Activity (AID 2284285); settings: primary human foreskin fibroblasts
# Summary of the method: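 Human foreskin fibroblasts (hDFCGF system) were exposed to compound and secreted MCP-1 was measured by ELISA after 24 hours. Activity was fitted relative to DMSO. Cytotoxicity was checked by SRB total-protein staining in parallel cultures.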
# [16] = read-out: Intercellular Adhesion Molecule 1 (ICAM1), ICAM1 (gene 3383); assay: BSK_hDFCGF_ICAM1: BioMAP Diversity Plus: hDFCGF Assay for Intercellular Adhesion Molecule 1 (ICAM1) Biomarker Activity (AID 2284287); settings: primary human foreskin fibroblasts
# Summary of the method: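 Primary human foreskin fibroblasts (hDFCGF system) dosed with chemical; ICAM-1 quantified by ELISA at 24 h relative to DMSO. Parallel SRB total-protein staining to assess overt cytotoxicity.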
# [17] = biological target: human Phosphoinositide 3-kinase alpha (PI3Ka), PIK3CA (gene 5290) (UniProt P42336); assay: NVS_ENZ_hPI3Ka: NovaScreen (NVS) Enzymatic Assay for human Phosphoinositide 3-kinase alpha (PI3Ka) (AID 2283196; active = hit-call score of the fitted dose curve at least 0.9, where 1 is the maximum)
# Summary of the method: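 Chemicals were first screened at 25 uM in duplicate, then hits were run as concentration series up to 50 uM. Enzyme activity was measured by fluorescence after mobility-shift separation, with loss of signal relative to DMSO taken as activity.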
# [18] = biological target: D(1A) dopamine receptor (Homo sapiens) (UniProt P21728); assay: NVS_GPCR_hDRD1: NovaScreen (NVS) G Protein-Coupled Receptor Assay for human Dopamine Receptor D1 (DRD1) (AID 2283269; active = hit-call score of the fitted dose curve at least 0.9, where 1 is the maximum)
# Summary of the method: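 HEK293-derived receptor preparation; radioligand competitive displacement; 1 h; filtration + scintillation counting. DMSO = negative control/baseline. Primary: 25 uM, duplicate; secondary: concentration–response for actives.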
# [19] = biological target: human Caspase 5 (CASP5), CASP5 (gene 838) (UniProt P51878); assay: NVS_ENZ_hCASP5: NovaScreen (NVS) Enzymatic Assay for human Caspase 5 (CASP5) (AID 2283137; active = hit-call score of the fitted dose curve at least 0.9, where 1 is the maximum)
# Summary of the method: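 Recombinant E. coli-expressed human caspase 5 in a cell-free enzyme assay; fluorescence intensity read 2 hours after chemical dosing. Single-concentration duplicate screen at 25 uM, then concentration-response up to 50 uM for hits; DMSO negative control.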
# [20] = biological target: human Dual Specificity Protein Phosphatase 3 (DUSP3), DUSP3 (gene 1845) (UniProt P51452); assay: NVS_ENZ_hDUSP3: NovaScreen (NVS) Enzymatic Assay for human Dual Specificity Protein Phosphatase 3 (DUSP3) (AID 2283152; active = hit-call score of the fitted dose curve at least 0.9, where 1 is the maximum;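 note: phosphatase activity of recombinant human DUSP3 on a fluorogenic substrate without cells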)
# Summary of the method: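 Cell-free assay with recombinant human DUSP3 and fluorogenic substrate, read by fluorescence intensity. Primary screen ran duplicate at 25 uM; actives followed up in concentration series; loss of signal versus DMSO scored.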
# Chain of D(1A) dopamine receptor (Homo sapiens) (P21728 whole entry, looked up): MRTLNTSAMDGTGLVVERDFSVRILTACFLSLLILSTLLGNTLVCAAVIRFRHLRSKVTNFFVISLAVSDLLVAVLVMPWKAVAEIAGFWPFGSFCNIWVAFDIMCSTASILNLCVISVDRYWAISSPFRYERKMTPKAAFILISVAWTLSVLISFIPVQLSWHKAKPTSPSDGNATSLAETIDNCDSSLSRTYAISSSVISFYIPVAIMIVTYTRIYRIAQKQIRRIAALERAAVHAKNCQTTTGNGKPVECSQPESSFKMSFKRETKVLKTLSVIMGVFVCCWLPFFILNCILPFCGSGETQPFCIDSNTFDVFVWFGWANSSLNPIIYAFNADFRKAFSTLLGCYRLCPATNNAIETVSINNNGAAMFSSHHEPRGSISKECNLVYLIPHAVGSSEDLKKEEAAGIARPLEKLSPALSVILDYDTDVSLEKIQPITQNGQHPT
# Chain of Estrogen receptor (Homo sapiens) + Estrogen receptor beta (Homo sapiens) (P03372 whole entry, looked up): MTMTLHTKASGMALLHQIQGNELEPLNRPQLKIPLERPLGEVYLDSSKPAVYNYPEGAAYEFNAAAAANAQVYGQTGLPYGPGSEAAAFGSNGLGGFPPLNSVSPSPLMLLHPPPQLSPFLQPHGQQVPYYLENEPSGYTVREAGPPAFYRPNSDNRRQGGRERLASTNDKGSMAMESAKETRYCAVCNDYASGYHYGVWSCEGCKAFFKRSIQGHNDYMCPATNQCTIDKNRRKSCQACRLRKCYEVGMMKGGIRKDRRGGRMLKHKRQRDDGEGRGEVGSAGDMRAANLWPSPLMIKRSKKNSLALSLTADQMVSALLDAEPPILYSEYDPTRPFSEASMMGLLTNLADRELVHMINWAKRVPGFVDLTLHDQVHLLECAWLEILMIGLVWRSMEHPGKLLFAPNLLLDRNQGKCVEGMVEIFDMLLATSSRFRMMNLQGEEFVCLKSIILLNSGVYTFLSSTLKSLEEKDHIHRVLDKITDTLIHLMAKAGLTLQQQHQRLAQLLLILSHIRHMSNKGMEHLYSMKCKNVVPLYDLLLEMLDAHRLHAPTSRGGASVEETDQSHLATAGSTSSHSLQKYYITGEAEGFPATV
# Chain of Estrogen receptor (Homo sapiens) + Estrogen receptor beta (Homo sapiens) (Q92731 whole entry, looked up): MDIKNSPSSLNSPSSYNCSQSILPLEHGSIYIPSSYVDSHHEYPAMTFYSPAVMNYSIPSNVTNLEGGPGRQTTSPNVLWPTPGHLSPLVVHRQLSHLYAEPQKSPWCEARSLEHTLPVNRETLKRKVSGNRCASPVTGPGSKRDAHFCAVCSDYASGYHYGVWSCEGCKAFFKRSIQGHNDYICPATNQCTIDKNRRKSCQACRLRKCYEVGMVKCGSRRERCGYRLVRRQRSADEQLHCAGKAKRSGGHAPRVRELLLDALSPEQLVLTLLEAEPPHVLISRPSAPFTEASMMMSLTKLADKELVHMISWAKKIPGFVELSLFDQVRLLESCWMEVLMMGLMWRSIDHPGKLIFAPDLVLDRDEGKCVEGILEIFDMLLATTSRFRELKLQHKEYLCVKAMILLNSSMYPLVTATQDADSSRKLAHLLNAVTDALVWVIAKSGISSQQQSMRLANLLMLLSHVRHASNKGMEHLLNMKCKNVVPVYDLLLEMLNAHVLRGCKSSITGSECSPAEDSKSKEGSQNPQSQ
# Chain of human Dual Specificity Protein Phosphatase 3 (DUSP3), DUSP3 (gene 1845) (P51452 whole entry, looked up): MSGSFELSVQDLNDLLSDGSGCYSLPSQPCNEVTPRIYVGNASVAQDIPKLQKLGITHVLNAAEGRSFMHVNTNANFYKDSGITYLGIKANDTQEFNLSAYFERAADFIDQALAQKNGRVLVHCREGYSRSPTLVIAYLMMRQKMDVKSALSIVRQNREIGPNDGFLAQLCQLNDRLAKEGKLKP
# Chain of human Caspase 5 (CASP5), CASP5 (gene 838) (P51878 whole entry, looked up): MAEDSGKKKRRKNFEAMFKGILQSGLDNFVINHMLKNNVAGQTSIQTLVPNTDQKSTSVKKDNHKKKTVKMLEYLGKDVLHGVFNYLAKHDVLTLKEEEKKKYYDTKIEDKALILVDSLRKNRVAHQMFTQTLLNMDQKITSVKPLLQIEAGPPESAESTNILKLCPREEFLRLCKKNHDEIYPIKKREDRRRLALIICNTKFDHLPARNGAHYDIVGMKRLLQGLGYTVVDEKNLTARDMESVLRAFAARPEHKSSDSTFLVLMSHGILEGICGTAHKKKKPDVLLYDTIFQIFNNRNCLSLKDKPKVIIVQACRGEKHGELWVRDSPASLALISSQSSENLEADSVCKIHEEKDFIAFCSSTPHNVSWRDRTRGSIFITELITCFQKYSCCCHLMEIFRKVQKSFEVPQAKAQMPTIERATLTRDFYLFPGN
# Chain of human Phosphoinositide 3-kinase alpha (PI3Ka), PIK3CA (gene 5290) (P42336 whole entry, looked up): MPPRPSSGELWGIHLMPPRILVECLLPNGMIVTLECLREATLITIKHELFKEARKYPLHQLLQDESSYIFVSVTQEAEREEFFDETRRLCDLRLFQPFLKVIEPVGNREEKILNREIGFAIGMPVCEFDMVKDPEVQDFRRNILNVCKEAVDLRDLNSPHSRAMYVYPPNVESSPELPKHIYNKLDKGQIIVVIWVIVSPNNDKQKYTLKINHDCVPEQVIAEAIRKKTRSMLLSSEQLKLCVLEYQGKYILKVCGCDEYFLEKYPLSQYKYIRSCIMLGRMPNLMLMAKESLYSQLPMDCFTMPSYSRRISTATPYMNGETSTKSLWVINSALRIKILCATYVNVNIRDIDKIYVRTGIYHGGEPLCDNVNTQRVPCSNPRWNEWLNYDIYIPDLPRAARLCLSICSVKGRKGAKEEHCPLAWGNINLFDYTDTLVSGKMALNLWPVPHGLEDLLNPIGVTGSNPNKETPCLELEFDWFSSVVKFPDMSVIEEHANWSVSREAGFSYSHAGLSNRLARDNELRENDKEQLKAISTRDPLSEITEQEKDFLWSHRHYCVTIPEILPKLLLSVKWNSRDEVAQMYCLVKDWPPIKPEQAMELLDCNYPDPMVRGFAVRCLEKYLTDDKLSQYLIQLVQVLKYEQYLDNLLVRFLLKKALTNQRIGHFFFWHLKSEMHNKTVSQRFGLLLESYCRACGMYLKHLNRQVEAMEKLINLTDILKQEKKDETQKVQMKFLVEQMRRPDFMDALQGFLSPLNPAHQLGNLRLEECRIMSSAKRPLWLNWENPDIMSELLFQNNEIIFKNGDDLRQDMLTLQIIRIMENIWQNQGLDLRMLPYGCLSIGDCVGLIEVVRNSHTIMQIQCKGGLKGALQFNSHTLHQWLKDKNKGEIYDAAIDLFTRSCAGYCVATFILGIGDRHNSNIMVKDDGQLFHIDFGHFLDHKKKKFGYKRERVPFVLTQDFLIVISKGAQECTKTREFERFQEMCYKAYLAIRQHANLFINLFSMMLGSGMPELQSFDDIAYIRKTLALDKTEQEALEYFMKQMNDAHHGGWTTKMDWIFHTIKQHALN
smiles,measurement,setting,value
O=CNC(N1CCN(C(NC=O)C(Cl)(Cl)Cl)CC1)C(Cl)(Cl)Cl (stereo not given),AC50,[1],5.96 µM (active)
same,AC50,[2],50 µM (active)
same,outcome,[3],inactive
COC(=O)COc1ccc(Cl)cc1Cl,AC50,[4],13.7 µM (active)
Cc1cc(C)c(C2=C(OC(=O)CC(C)(C)C)C3(CCCC3)OC2=O)c(C)c1,outcome,[5],inactive
O=[N+]([O-])O,outcome,[6],inactive
same,outcome,[7],inactive
same,outcome,[8],inactive
same,outcome,[9],inactive
same,outcome,[10],inactive
same,outcome,[11],inactive
same,outcome,[12],inactive
same,outcome,[13],inactive
same,outcome,[14],inactive
same,outcome,[15],inactive
same,outcome,[16],inactive
CC(C)(c1cc(Cl)c(O)c(Cl)c1)c1cc(Cl)c(O)c(Cl)c1,AC50,[1],0.992 µM (active)
same,AC50,[17],3.45 µM (active)
O=[N+]([O-])C=Cc1ccccc1,AC50,[18],8.25 µM (active)
O=C1C(Cl)=C(Cl)C(=O)C(Cl)=C1Cl,AC50,[19],148 nM (active)
same,AC50,[20],1.19 µM (active)
same,AC50,[18],4.01 µM (active)
CC(Cc1ccc(C(C)(C)C)cc1)CN1C[C@@H](C)O[C@@H](C)C1 (stereo not given in full),AC50,[1],6.83 µM (active)
CC(C)C(=O)Cl,outcome,[18],inactive
CCOC(=O)NC(=S)Nc1ccccc1NC(=S)NC(=O)OCC,AC50,[1],2.84 µM (active)
c1ccc2c(c1)CCCC2,outcome,[5],inactive
CNC(=O)Oc1cc(C)c(SC)c(C)c1,AC50,[4],14 µM (active)
same,outcome,[18],inactive
same,AC50,[2],37.7 µM (active)
same,AC50,[3],36 µM (active)
